The results in this text go back to PubChem BioAssay AID1851 (National Center for Advancing Translational Sciences (NCATS), 2009).

Several values for one entry are separate records, joined by “and”; a condition that tells them apart may be missing. Equal values may be shown once. In all, about 16,000 compounds went through this assay and about 2,600 (16%) were called active. About 20% were inconclusive and are not listed. Calls follow the shape of the dose curve; as a rule, active = well fitted curve in the direction sought with a large enough effect; inconclusive = small, poorly fitted or top-dose-only effect, or effect the other way; inactive = no such curve, though single readings can be large or run the other way. A selection follows. Where a structure was tested more than once in an assay, its records may differ in their call.
% is scaled to controls: 0 for no effect and ±100 for the full control effect.

Chain of Cytochrome P450 2D6 (Homo sapiens) (P10635 whole entry, looked up): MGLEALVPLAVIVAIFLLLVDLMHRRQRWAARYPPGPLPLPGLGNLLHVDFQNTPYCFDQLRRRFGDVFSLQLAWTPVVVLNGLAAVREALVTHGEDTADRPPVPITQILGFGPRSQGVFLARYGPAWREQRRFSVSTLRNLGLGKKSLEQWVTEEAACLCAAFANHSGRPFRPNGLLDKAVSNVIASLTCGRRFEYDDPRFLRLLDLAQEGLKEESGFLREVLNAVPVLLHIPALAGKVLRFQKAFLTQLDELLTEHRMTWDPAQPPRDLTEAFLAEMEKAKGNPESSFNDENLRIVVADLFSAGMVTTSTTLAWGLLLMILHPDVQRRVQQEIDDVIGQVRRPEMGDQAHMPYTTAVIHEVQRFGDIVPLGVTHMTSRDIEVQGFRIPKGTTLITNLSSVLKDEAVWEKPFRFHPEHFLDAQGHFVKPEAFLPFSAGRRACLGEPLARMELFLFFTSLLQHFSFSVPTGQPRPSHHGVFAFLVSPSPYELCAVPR

The test addresses Cytochrome P450 2D6 (Homo sapiens) (UniProt P10635). Description: Cytochrome panel assay with activity outcomes. Particulars: recombinant CYP, pro-luciferin dealkylation, luminescence, p450-cyp2d6; series mostly up to 57.1 µM.
Take `C[C@H](NCCC(c1ccccc1)c1ccccc1)c1ccccc1`: the AC50 (commonly the concentration giving half of the maximal activity seen) is 0.158 µM (active). For `Brc1ccc(-c2nnc(-c3cccc(Br)c3)o2)cc1`, the AC50 result was “inactive”. As for `COc1cc(-c2ccc(=O)[nH]n2)ccc1OC(F)F`, the AC50 result was “inactive”.

For the molecule `O=C(Nc1ccc(-c2nc3ccccc3o2)cc1)c1ccc(N2CCOCC2)c([N+](=O)[O-])c1`, the AC50 entry was “inactive”.

Turning to `CC(=O)N1CCC[C@@]2(CCN(c3ccncc3)C2)C1`, the AC50 entry is “inactive”.

In the case of `O=c1cc(N2CCOCC2)oc2c(-c3ccccc3)cccc12`, the AC50 entry was “inactive and 25.1 µM (active)”.

`CN1CC[C@@]2(CCCN(C(=O)c3cc(C(F)(F)F)cc(C(F)(F)F)c3)C2)C1`: the AC50 result is “inactive”. In the case of `N[C@H](CCCP(=O)(O)O)C(=O)O`, the AC50 entry was “inactive”.

As for `Cc1cccc(CNc2ncnc3ccc(-c4cccc(C#N)c4)cc23)c1`, the AC50 entry was “inactive”. Still for that read-out and setting: for `O=C(c1cnccn1)N1CCC2(CC1)CN(Cc1nccs1)C2` the value was “inactive”; for `CN(C)Cc1ccccc1-c1cc(NC2CC2)ncn1`, 0.0398 µM (active). On the same count and under the same terms, for `CNc1cc(-c2c(C)noc2C)ncn1` the value was “inactive”; for `CCN(CC)S(=O)(=O)c1ccc(C(=O)Nc2ncn(Cc3ccccc3)n2)cc1`, “inactive”. For the molecule `CCn1c(SCc2cccc(C)c2)nnc1-c1ccc(C)cc1`, the AC50 result was “inactive”. On the same count and under the same terms, for `O=C(NCCOC12CC3CC(CC(C3)C1)C2)c1cccc(Br)c1` the value was “inactive”; for `Cc1c(CC(C)(C)C(=O)O)n(Cc2ccc(Cl)cc2)c2ccc(F)cc12`, “inactive”.

Take `O=c1c(-c2cc(F)cc(F)c2)nc2cnc(N3CCOCC3)nc2n1C1CC1`: the AC50 result was “inactive”. In the case of `O=C(O)CCCSc1ccccc1`, the activity, negative = inhibition was 0.436% [at 11.4 µM] (inactive). For `COc1ccc(-c2nc3cnc(N4CCN(C)CC4)nc3n(C3CC3)c2=O)cc1`, the AC50 result was “inactive”.

In the case of `Cc1ccc(C2C3=C(CCCC3=O)Nc3nc(SCC(=O)NCc4ccco4)[nH]c(=O)c32)cc1` (configuration not stated), the AC50 entry is “inactive”. Still for that read-out and setting: for `CC(C)(C=O)Cc1cc(C(C)(C)C)c(O)c(C(C)(C)C)c1` the value was 25.1 µM (active); for `COC(=O)C1=C(N)N(c2ccccc2C(F)(F)F)C2=C(C(=O)CCC2)C1c1ccc2c(c1)OCO2` (configuration not stated), 28.2 µM (active); for `COc1ccccc1CNc1ccnc(-c2ccc(N(C)C)cc2)n1`, 0.501 µM (active). As to `Cn1ncc2c(Nc3cccc(C(=O)O)c3)ncnc21`, the AC50 entry was “inactive”. On the same count and under the same terms, for `Cc1ccc(O)c(-c2cc(C(F)(F)C(F)F)nc(-c3ccccc3)n2)c1` the value was “inactive”.

As to `COCCn1c(=O)c(-c2cccs2)nc2cnc(N(C)C)nc21`, the AC50 entry is “inactive”.

As to `C[C@@](N)(Cc1c[nH]c2ccccc12)C(=O)O`, the activity, negative = inhibition is 5.35% [at 11.4 µM] (inactive).

As for `O=C(O)CN(CCN(CC(=O)O)CC(=O)O)CCN(CC(=O)O)CC(=O)O`, the AC50 result was “inactive”.

In the case of `COc1ccc(NC(=O)Cn2cccc2)c(OC)c1`, the AC50 entry was “inactive”. The same measure, in the same setting: for `COc1cc2c(cc1OC)CN(CC(=O)Nc1ccc3c(c1)OCO3)CC2` the value was 8.91 µM (active).

Regarding `c1ccc(-c2cccc(N3CC[C@@]4(CCCNC4)C3)c2)cc1`, the AC50 was 10 µM (active). On to `Cc1ccc(C(=O)NNC(=O)c2cc3cc4ccccc4nc3s2)cc1`, for which the AC50 result is “inactive”. Turning to `COCCn1c(=O)c(-c2cccc(F)c2)nc2cncnc21`, the AC50 entry was “inactive”. Turning to `O=C1C(=O)c2ccccc2C(O)=C1C(CCc1ccccc1)C1=C(O)c2ccccc2C(=O)C1=O`, the activity, negative = inhibition is -9.56% [at 11.4 µM] (inactive).

In the case of `COc1ccc(C(=O)COC(=O)c2ccc(NC(=O)c3ccccc3)cc2)cc1`, the AC50 entry is “inactive”. The same measure, in the same setting: for `N#Cc1cccc(NC(=O)N2CC[C@@]3(CCCNC3)C2)c1` the value was “inactive”.

Consider `COc1cccc(-c2cc(C(F)(F)F)nc(N3CCN(c4ccccc4)CC3)n2)c1`, for which the AC50 entry is “inactive”.

Consider `CN(C)C[C@H]1CCC[C@@H](CN(C)C)C1=O`, for which the activity, negative = inhibition is -1.21% [at 11.4 µM] (inactive).

`Cc1cc(C2CCCCC2)n(O)c(=O)c1`: the activity, negative = inhibition is 9.07% [at 25.6 µM] (inactive).

As to `COCCNC(=O)c1cn(Cc2c(F)cccc2Cl)nn1`, the AC50 result was “inactive”. Same read-out and setting: for `CCCc1nnc(NC(=O)C(CC)OC(=O)c2cc(C)nc3ccccc23)s1` (configuration not stated) the value was “inactive”. Still for that read-out and setting: for `O=C(Nc1nnc(SCc2c(Cl)cccc2Cl)s1)C1CCCO1` (configuration not stated) the value was “inactive”. The same measure, in the same setting: for `COc1ccc2c(c1)C(=O)N(c1ccccc1)C(=O)C2` the value was “inactive”. On to `CS(=O)(=O)Nc1cccc(-c2ccc3ncnc(NC4CC4)c3c2)c1`, for which the AC50 result is “inactive”.

Turning to `COC(=O)C1CCN(c2cc(=O)n(C3CCCCC3)c(=O)[nH]2)CC1`, the AC50 result was “inactive”. Take `Cc1c(Cl)c([N+](=O)[O-])nn1CC(=O)Nc1c(C)n(C)n(-c2ccccc2)c1=O`: the AC50 result is “inactive”. Still for that read-out and setting: for `CC[C@H]1C2=C3C(CC[C@H]4C(OC)OC[C@](C)([C@@H]34)N(C(=O)OC(C)(C)C)C2)C(CO)C1CO` (some centres not stated) the value was “inactive”; for `CNNCc1ccc(C(=O)NC(C)C)cc1`, “inactive”. Still for that read-out and setting: for `CN1[C@H](CC(=O)c2ccccc2)CCC[C@H]1C[C@H](O)c1ccccc1` the value was 25.1 µM (active).

In the case of `O=C(Oc1ccc(OC(=O)c2ccco2)c(S(=O)(=O)c2ccc(Br)cc2)c1)c1ccco1`, the AC50 entry was “inactive”. For the molecule `Cc1cc(NC(=O)C2=C(O)c3ccccc3S(=O)(=O)N2C)no1`, the AC50 entry is “inactive”. For `CCCCCn1c(SCc2ccncc2)nc2cc(C(=O)NCc3ccco3)ccc2c1=O`, the AC50 is 0.794 µM (active). For `C#CCSc1nnc(-c2sc3ccccc3c2Cl)o1`, the AC50 result was “inactive”. Take `CCCCNN`: the activity, negative = inhibition was -18.7% [at 11.4 µM] (inactive). For the molecule `CCNC(=O)NC1(C(=O)Nc2ccc3c(c2)OCCO3)CCCCC1`, the AC50 entry was “inactive”. Consider `COc1ccc(NC(=O)CSc2nncn2C)c([N+](=O)[O-])c1`, for which the AC50 result was “inactive”.

Consider `CCCCc1nc(SCC(=O)Nc2ncccn2)n[nH]1`, for which the AC50 entry was “inactive”.

As to `CCCCCn1c(CN2CCN(c3cc(Cl)ccc3C)CC2)nc2c1c(=O)[nH]c(=O)n2C`, the AC50 was 8.91 µM (active). As for `CCCC[C@@H]1C[C@H]1C(NC(=O)c1ccccc1)c1ccc(-c2ccccc2)cc1` (some centres not stated), the AC50 result was “inactive”. As for `CN(C)c1ccnc(Oc2ccc(Cl)cc2)c1C#N`, the AC50 was 5.01 µM (active). For the molecule `Oc1ccc(Cn2c(-c3ccc(O)cc3)nc3ccccc32)cc1`, the activity, negative = inhibition is 1.43% [at 11.4 µM] (inactive). `CC(OC(=O)Cn1c(C(F)(F)F)nc2ccccc21)C(N)=O` (configuration not stated): the AC50 entry was “inactive”.

In the case of `CC1(C)Cc2c(ccc3ccccc23)C(=O)N1`, the AC50 entry was “inactive”. On the same count and under the same terms, for `O=C1N/C(=C\c2ccc(N3CCOCC3)c(F)c2)C(=O)N1Cc1ccccc1` the value was “inactive”. Turning to `COC(=O)c1cc(Br)c(=O)n(CCc2ccc(O)cc2)c1`, the AC50 entry was “inactive”.

For the molecule `COc1ccc(C(=O)N2CCC[C@@]3(CCN(C(=O)NC(C)C)C3)C2)cc1`, the AC50 result was “inactive”.

For the molecule `Nc1nc(NCc2ccccc2)nc(Nc2cccc(F)c2)c1[N+](=O)[O-]`, the AC50 entry was “inactive”. Same read-out and setting: for `CCCCC(=O)Nc1nnc(SCC(=O)NC2CCCC2)s1` the value was “inactive”; for `FC(F)(F)c1nc2ccccc2nc1N/N=C/c1ccc(Cl)cc1`, 0.631 µM (active); for `CCNC(=O)C1CC(=O)OC12CCCCC2` (configuration not stated), “inactive”. On the same count and under the same terms, for `COC(=O)C(NS(=O)(=O)c1ccc(NC(C)=O)cc1)C(C)C` (configuration not stated) the value was “inactive”. Turning to `Cc1ccc(C(=O)COC(=O)c2ccccc2N2C(=O)C3C4CCC(C4)C3C2=O)cc1C` (configuration not stated), the AC50 result is “inactive”. Same read-out and setting: for `COc1ccc(-c2nc3ccccc3c(=O)n2N)cc1` the value was “inactive”; for `CCC(c1nnnn1CC1CCCO1)N(CCN1CCOCC1)Cc1cc2cc(C)ccc2[nH]c1=O` (configuration not stated), “inactive”; for `S=C(NCc1ccco1)N1CCN(C(c2ccccc2)c2ccccc2)CC1`, 7.94 µM (active). On the same count and under the same terms, for `O=C(c1cc(C(F)(F)F)cc(C(F)(F)F)c1)N1CCC[C@@]2(CCN(Cc3ccncc3)C2)C1` the value was 5.01 µM (active); for `Cc1ccc(OCC(=O)Nc2ccccc2-c2ccccc2)cc1`, “inactive”. Same read-out and setting: for `COCCNC(=O)COc1ccc(Oc2ccccc2)cc1` the value was “inactive”; for `CCOC(=O)CSc1nc(-c2ccccc2)nc2ccccc12`, “inactive”.

On to `O=C(O)c1cccnc1Nc1cccc(C(F)(F)F)c1`, for which the AC50 result is “inactive”. On the same count and under the same terms, for `COc1cc(C)ccc1OCCOc1cc(C)ccc1Cl` the value was “inactive”; for `COc1ccc(C(=O)NC(CO)c2nnc(SCc3ccc(Cl)c(Cl)c3)n2C)cc1` (configuration not stated), “inactive”; for `Cc1nc2ccccc2c(=O)n1NC(=O)c1ccccc1Cl`, “inactive”. Regarding `Cc1ccc(/C=C/c2nnc(-c3ccc(C)cc3)o2)cc1`, the AC50 result is “inactive”. On the same count and under the same terms, for `N#Cc1cccc(-c2ccc3ncnc(NC4CCNCC4)c3c2)c1` the value was “inactive”; for `Cc1ccc(-c2ccc(/C=N\NC(=O)c3cc4c(ccc5ccccc54)o3)o2)cc1[N+](=O)[O-]`, “inactive”; for `O=C(Nc1cccc(F)c1)N1CCCC2(CCN(C(=O)c3cc(C(F)(F)F)cc(C(F)(F)F)c3)CC2)C1`, “inactive”. The same measure, in the same setting: for `CCOC(=O)C1=C[C@@]2(CC)CCCN3CCc4c(n1c1ccccc41)[C@H]32` the value was 6.31 µM (active) and inactive. As to `COc1ccc(S(=O)(=O)NCc2ccc(C(=O)N3CCN(c4ccccn4)CC3)cc2)cc1`, the AC50 result is “inactive”. The same measure, in the same setting: for `Cc1noc(C)c1-c1nc(N2CCOCC2)c2ccccc2n1` the value was “inactive”; for `Cc1cc(CSc2ccccc2)ccc1NC(=O)COc1ccccc1`, “inactive”. Regarding `CN(CCc1ccc(Cl)c(Cl)c1)CCN1CCCCCC1`, the AC50 was 0.126 µM (active).

Regarding `CN1C(C(=O)Nc2ccccn2)=C(O)c2sccc2S1(=O)=O`, the AC50 result was “inactive”.

`CC(C)CN=C(N)N=C(N)N`: the activity, negative = inhibition was 7.41% [at 11.4 µM] (inactive). Consider `COc1cccc(Nc2ncc(C(=O)O)c3ccccc23)c1`, for which the AC50 entry is “inactive”. The same measure, in the same setting: for `O=C(c1ccccc1)c1nc2ccccc2n(CCCn2c(=O)c(C(=O)c3ccccc3)nc3ccccc32)c1=O` the value was “inactive”; for `C[C@@](Cc1ccc(O)c(O)c1)(NN)C(=O)O`, “inactive”; for `Cc1cccc(CNc2cc(-c3cccc(NS(C)(=O)=O)c3)ncn2)c1`, “inactive”.

As for `COc1ccc2[nH]cc(CCNc3ncncc3-c3ccccc3C)c2c1`, the AC50 is 1.26 µM (active). The same measure, in the same setting: for `COC(=O)[C@@]1(Cc2ccc(F)cc2)[C@H]2c3cc(C(=O)N4CCCC4)n(Cc4ccc(OC(F)(F)F)cc4)c3C[C@H]2CN1C(=O)c1ccccc1` the value was “inactive”; for `N#CC(C#N)=C(N)/C(C#N)=C/c1ccc(O)cc1`, “inactive”; for `CCOC(=O)c1sc2nc(CC(=O)OC)nc(NCc3ccc(F)cc3)c2c1C`, 25.1 µM (active). On the same count and under the same terms, for `COc1ccc(C(=O)Nc2ccc(Cl)cc2C(=O)NCCN2CCOCC2)cc1` the value was 1.26 µM (active); for `COc1ccc(NC(=O)N2CCCC3(CCN(C(=O)c4c(C)noc4C)CC3)C2)cc1`, 10 µM (active); for `COc1ccc(NC(=O)c2ccc(C)cc2Cl)c([N+](=O)[O-])c1`, 0.891 µM (active). Turning to `Cc1ccc(-c2nn3c(C)nnc3c3ccccc23)cc1S(=O)(=O)NCCN1CCOCC1`, the AC50 result is “inactive”. Regarding `CC1CC(OCC(O)CN2CCN(Cc3ccccc3)CC2)CC(C)(C)C1` (configuration not stated), the AC50 entry is “inactive”.
